A selection: hits, their analogues and other compounds. The true share with any hit is near 7.5%.
KinaseGlo FLuc: blocks Kinase-Glo luciferase, a counter-screen artifact; Q27757; Kinase-Glo luciferase, ATP luminescence, 8 min; Potency, µM (titrated, usually from 38.3 µM), actives largely listed as inhibitors; 200,000 compounds, 0.28% hits; further: nearly all actives have a fitted effect of over 60% in size
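Inhibition of Kinase-Glo luciferase light generation was assessed at 10 uM ATP in pH 7.2 imidazole buffer, with luminescence measured after eight minutes at ambient temperature.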
ELG1 genotox: genotoxicity induction in ELG1-luciferase HEK293T cells | 330,000 compounds, 1.3% hits | Potency, µM (titrated, usually from 46 µM), usual class: activators | HEK293T ELG1-luciferase reporter, luminescence, 16 h; further: nearly all actives have a fitted effect of over 60% in size
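Quantitative HTS format in 1536-well plates. HEK293T ELG1-luciferase reporter cells receive test compound and are incubated 16 hr at 37 °C, 5% CO2; ONE-Glo added, 30 min room temperature, then luminescence read.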
NPC1 promoter act: NPC1 promoter activation | Huh7 NPC1 promoter luciferase reporter, 24 h | Potency, µM (highest dose often 9.22 µM), usual class: activators | AID 485313 | 320,000 compounds, 2.4% hits; further: nearly all actives have a fitted effect of over 60% in size
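Luminescence read-out of NPC1 promoter-driven luciferase in stably transfected Huh7 cells; compounds delivered in DMSO and left 24 h at 37C, 5% CO2, qHTS titration format.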
SMN2 splice up: SMN2 splice variant enhancement; 210,000 compounds, 2.8% hits; HEK293 SMN2-luciferase splicing reporter, luminescence, 30-36 h; Potency, µM (titrated, usually from 46.1 µM), actives largely listed as activators; further: nearly all actives have a fitted effect of over 55% in size
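HEK293 cells carry an SMN2 minigene-luciferase reporter in which exon 7 inclusion puts luciferase in frame. Cells were seeded at 2000 cells/well, attached for 10-12 hours, then exposed to compounds for 30-36 hours at 37C before ONE-Glo luminescence.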
Rab9 prom act: Rab9 promoter activation; Huh7 Rab9 promoter-luciferase reporter, luminescence, 24 h; Potency, µM (top dose mostly 9.22 µM), hits mostly activators; 320,000 compounds, 2.8% hits; further: nearly all actives have a fitted effect of over 60% in size
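Cell-based reporter: Huh7 stable for Rab9 promoter-driven luciferase, plated in reduced-serum medium with 10% FBS at 1500 cells/well, compound-treated 24 h at 37 °C, luminescence read after 10 min reagent.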
FLuc modulator: firefly luciferase modulation, counter-screen for miR-21 project; Potency, µM (doses to about 57.5 µM), most hits filed as inhibitors; AID 588342; purified FLuc, Km substrates, luminescence inhibition; 360,000 compounds, 6.9% hits; P08659; further: nearly all actives have a fitted effect of over 55% in size
Target sequence (P08659 whole entry, looked up): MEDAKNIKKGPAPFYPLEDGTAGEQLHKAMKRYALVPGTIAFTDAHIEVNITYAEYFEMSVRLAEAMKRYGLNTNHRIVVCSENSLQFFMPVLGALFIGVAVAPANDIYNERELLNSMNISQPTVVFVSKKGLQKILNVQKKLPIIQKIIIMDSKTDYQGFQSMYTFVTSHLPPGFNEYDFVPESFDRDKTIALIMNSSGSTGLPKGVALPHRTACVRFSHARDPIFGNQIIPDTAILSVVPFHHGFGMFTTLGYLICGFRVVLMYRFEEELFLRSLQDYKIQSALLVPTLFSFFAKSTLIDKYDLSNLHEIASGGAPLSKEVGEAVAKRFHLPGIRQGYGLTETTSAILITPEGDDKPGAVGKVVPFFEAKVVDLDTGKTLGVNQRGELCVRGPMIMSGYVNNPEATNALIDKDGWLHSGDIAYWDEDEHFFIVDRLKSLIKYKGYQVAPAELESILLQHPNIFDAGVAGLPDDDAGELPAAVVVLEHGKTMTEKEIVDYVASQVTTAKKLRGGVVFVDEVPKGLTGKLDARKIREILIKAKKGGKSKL
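Purified P. pyralis luciferase (10nM final) with 10uM D-luciferin and 10uM ATP (Km levels) in 50mM Tris acetate pH 7.5, 10mM Mg acetate, 0.01% Tween-20, 0.05% BSA; qHTS 6-point titration, ~60 µM downward; luminescence read.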
A number is an active result; n = inactive; u = inconclusive; x = no result given; [ ] = dose if it differs, or a comment. The call rests on the fitted dose curve; in most records, active means well fitted curve in the direction sought with a large enough effect; inconclusive means small, poorly fitted or top-dose-only effect, or another doubt; inactive means no such curve, though single readings can be large; an effect the other way counts as inactive or inconclusive.

SMILES	KinaseGlo FLuc	ELG1 genotox	NPC1 promoter act	SMN2 splice up	Rab9 prom act	FLuc modulator
Cc1nc2ccccn2c1C(=O)N/N=C/c1ccc2c(c1)OCO2	n	u	n	u	n	12µM
c1ccc(-c2cc(-c3nnc4n3N=C(c3ccc5ccccc5c3)CS4)[nH]n2)cc1	n	u	n	11µM	n	u
COc1ccc(NC(=O)C(C)Sc2cc(-c3ccccc3)nc(C)n2)cc1Cl (stereo unspecified)	x	x	x	x	x	n
O=C(COC(=O)c1ccc2c(c1)OCO2)Nc1ccccc1OC(F)F	x	n	x	x	x	x
O=C(Nc1ccc(Cl)cc1F)c1oc(=O)c2ccccc2c1-c1ccccc1	x	x	x	n	x	n
CC[C@@H](CS(=O)(=O)O)[N+](=O)[O-]	n[7.66 µM]	x	x	n[9.22 µM]	x	x
CC(C)(C)c1ccc(C(=O)NCCC(=O)Nc2cc(Cl)ccc2N2CCOCC2)cc1	x	n	n	x	n	21µM
COC(=O)c1ccc(NC(=O)Cn2nnc3ccccc32)cc1	n	16µM	3.5µM	13µM	2.8µM	4.3µM
CN(C(=O)c1cc2c(s1)-c1ccc(Cl)cc1SC2)c1cccc(C(F)(F)F)c1	x	x	x	n	x	n
CN(Cc1nc2c(s1)CCCC2)C(=O)CCc1nnc(-c2ccccc2)o1	x	n	n	x	n	u
CCOC(=O)Cc1c(C)nc2c(-c3cccc(Br)c3)cnn2c1C	n	n	n	n	n	n
COc1cccc(OCc2nc3ccccc3n2CCOc2ccc(C)cc2)c1	x	x	x	n	x	n
CCC(=O)c1ccc(OCc2ccc(C(=O)OC)cc2)c(OC)c1	n	n	n	u	n	n
Cn1c(=O)n(C)c2cc(C(N)=O)ccc21	n	n	n	22µM	n	n[2.3 µM]
O=C(Nc1nccs1)c1cc2c(s1)CCCCC2	7.08µM	x	1µM	n	0.794µM	0.0849µM
Cc1ccc(CSCC(=O)Nc2ccccc2C(=O)O)cc1	x	n	3.55µM	x	2.82µM	12µM
CC(=O)CSc1ncnc2c1oc1ccccc12	n	u	n	n	n	u
O=C(Cn1c(=O)c2cccn2c2ccc(F)cc21)NCc1cccc(Cl)c1	x	x	x	x	x	n
CC(=Nc1ccc(Br)cc1)c1sc2ccccc2c1O	x	3.66µM	3.16µM	x	3.16µM	1.35µM
CN1CCN(C(=O)/C(C#N)=C/c2ccc(F)cc2)CC1	n	n	n	n	n	n
O=C(Nc1cc2c(cc1C(=O)c1ccccc1Br)OCCO2)c1cccc(Cl)c1	x	x	x	n	x	n
CCn1cc(C(=O)Nc2ccccc2C(=O)OC)c(=O)c2ccc(C)nc21	n	u	0.56µM	11µM	1.1µM	3.4µM
Cc1ccc2onc(CNC(=O)Nc3cc(F)ccc3F)c2c1	x	x	x	x	x	n
COc1ccc(C)cc1Nc1nc2cc(Cl)c(Cl)cc2nc1-n1nc(C)cc1C	x	x	x	n	x	n
Cc1nn(C(=O)c2cccs2)c(N)c1-c1ccccc1	n	u	u	u	u	4.3µM
SMILES	KinaseGlo FLuc	ELG1 genotox	NPC1 promoter act	SMN2 splice up	Rab9 prom act	FLuc modulator
Cc1ccc(Oc2ccc3c(c2)C(=O)N(c2ccc(S(=O)(=O)Nc4nccs4)cc2)C3=O)cc1	n	n	n	n	n	19µM
O=C(Nc1ccccc1)Nc1ccc2ocnc2c1	11.2µM	n	u	u	1.26µM	10.7µM
O=C1S/C(=C\C=C\c2ccco2)C(=O)N1c1ccc(O)cc1	n	u	n	n	u	15.1µM
CCN(CC)C(=O)c1cc2c(=O)n3ccccc3nc2s1	n	16.4µM	n	u	n	u
O=C(Nc1ccc(Cl)cc1)Nc1ccccn1	x	u	2.8µM	x	2.2µM	5.4µM
Cc1ccc(C(=O)COC(=O)C(CC(C)C)NC(=O)C2CCC(C)CC2)cc1 (stereo unspecified)	x	x	x	n	x	n
O=C(NCCc1cccc(Cl)c1)c1ccc(OC2CCN(Cc3ccccn3)CC2)cc1	x	u	u	x	n	19µM
O=C(Cn1ncc2ccsc2c1=O)N1CCN(c2ccc(Cl)cc2)CC1	x	x	x	n	x	n
COc1ccc(OCC(=O)Nc2ccc3c(c2)nc(CCNC(C)=O)n3C)cc1	x	n	n	x	n	n
COc1ccc2cc3cc(C(=O)N4CCCCC4C)oc3nc2c1 (stereo unspecified)	x	2.3µM	1.1µM	x	0.45µM	3.4µM
CCOc1ccc(N/C(C)=C\C(=O)c2ccc3c(c2)OCCO3)cc1	n	n	2.5µM	x	1.1µM	3.8µM
Cc1ccc(N2C(=O)[C@@H]3CSC(c4ccc(C(F)(F)F)cc4)N3C2=O)cc1 (stereo partly specified)	x	x	x	n	x	n
CCOc1ccc(N/C(C)=C/C(=O)c2ccc3c(c2)OCCO3)cc1	x	u	3.2µM	x	2.2µM	5.4µM
COc1ccc2cc(C3OCCO3)c(Cl)nc2c1	n	u	2.5µM	x	2.5µM	12µM
COc1cc(/C=N/Nc2ccccc2)ccc1OC(=O)c1cccs1	n	u	n	u	n	21µM
